Experiments:
Assay in all cases: DAPPL (digital affinity profiling via proximity ligation, sequencing); 10 mM Tris-HCl pH 7.5, 50 mM NaCl, 1 mM DTT, 4% glycerol, room temperature, 30 min; GST-TFs on glutathione beads, 16-mer random dsDNA library, 0.1% formaldehyde crosslink after washing; high values mean tight binding
Settings in all cases: protein: recombinant; tags: N-terminal GST; dsDNA, one strand shown
[1] = molecular target: T1, FLI1 (Homo sapiens, UniProt Q01543 1-452)
T1 sequence: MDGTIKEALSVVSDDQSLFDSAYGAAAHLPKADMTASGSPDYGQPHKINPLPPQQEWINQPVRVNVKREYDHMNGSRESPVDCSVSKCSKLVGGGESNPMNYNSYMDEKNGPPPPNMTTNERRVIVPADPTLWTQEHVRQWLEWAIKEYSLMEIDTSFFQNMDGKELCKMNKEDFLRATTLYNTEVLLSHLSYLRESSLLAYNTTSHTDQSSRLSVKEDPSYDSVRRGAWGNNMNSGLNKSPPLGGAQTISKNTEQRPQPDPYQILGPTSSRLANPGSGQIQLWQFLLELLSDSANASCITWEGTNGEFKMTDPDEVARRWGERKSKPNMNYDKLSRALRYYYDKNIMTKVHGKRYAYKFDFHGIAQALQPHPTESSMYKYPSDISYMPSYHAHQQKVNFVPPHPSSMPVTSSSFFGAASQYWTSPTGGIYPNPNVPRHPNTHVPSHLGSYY
Procedure, shortened: (§1)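 GST fusions of human transcription factors were expressed in yeast and captured with glutathione beads. Once given DNA barcodes and pooled alongside a tag-only sample, they were incubated for 30 min at room temperature with 200 nmole of a random double-stranded 16-mer DNA library in Tris/NaCl/DTT/glycerol buffer, then washed, crosslinked (0.1% formaldehyde), proximity-ligated, PCR-amplified and sequenced on an Illumina NextSeq500. The binding signal of each hexamer is its read frequency for a factor divided by its frequency for the tag-only sample.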

[2] = molecular target: T2, ELK1 (Homo sapiens, UniProt P19419 1-428)
T2 sequence: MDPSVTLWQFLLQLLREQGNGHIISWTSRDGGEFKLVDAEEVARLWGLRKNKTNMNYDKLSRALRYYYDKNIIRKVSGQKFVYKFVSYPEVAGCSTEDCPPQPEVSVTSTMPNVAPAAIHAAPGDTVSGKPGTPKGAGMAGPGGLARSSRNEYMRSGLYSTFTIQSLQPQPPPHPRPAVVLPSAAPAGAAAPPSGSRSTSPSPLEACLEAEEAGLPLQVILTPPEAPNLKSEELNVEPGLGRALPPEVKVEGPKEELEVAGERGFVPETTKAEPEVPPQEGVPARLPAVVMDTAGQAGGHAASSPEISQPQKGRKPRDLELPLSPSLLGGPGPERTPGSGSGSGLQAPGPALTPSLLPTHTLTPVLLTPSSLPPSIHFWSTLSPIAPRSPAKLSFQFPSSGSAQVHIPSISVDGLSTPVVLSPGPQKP
Procedure, shortened: as §1

[3] = molecular target: T3, GABPA (Homo sapiens, UniProt Q06546 1-454)
T3 sequence: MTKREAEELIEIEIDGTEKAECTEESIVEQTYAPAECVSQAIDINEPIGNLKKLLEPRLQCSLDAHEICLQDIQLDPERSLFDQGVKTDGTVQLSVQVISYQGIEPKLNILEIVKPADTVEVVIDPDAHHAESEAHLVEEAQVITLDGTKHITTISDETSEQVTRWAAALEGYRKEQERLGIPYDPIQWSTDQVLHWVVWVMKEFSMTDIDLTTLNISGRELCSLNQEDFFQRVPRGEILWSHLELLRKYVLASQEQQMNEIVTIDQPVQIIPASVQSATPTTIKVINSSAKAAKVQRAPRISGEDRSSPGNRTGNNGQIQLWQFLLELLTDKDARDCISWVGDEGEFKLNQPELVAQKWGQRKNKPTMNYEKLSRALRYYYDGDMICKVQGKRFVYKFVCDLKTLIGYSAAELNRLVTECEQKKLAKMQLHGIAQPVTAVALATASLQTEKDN
Procedure, shortened: as §1

[4] = molecular target: T4, ERG (Homo sapiens, UniProt P11308 1-479)
T4 sequence: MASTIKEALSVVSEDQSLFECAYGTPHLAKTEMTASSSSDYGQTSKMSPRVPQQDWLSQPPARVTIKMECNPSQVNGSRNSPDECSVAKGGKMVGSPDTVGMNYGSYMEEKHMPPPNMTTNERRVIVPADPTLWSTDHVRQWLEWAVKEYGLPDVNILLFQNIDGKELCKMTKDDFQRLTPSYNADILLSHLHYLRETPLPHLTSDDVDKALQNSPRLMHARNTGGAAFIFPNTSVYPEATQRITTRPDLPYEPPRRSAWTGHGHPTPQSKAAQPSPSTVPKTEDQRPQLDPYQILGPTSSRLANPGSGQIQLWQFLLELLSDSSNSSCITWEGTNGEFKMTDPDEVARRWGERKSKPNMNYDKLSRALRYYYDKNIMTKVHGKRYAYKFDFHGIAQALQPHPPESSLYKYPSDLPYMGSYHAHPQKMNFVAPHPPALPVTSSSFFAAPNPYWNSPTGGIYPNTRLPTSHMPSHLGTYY
Procedure, shortened: as §1

[5] = molecular target: ELF1 (Homo sapiens, UniProt P32519 1-619)
Procedure, shortened: as §1

[6] = molecular target: T5, EHF (Homo sapiens, UniProt Q9NZC4 1-300)
T5 sequence: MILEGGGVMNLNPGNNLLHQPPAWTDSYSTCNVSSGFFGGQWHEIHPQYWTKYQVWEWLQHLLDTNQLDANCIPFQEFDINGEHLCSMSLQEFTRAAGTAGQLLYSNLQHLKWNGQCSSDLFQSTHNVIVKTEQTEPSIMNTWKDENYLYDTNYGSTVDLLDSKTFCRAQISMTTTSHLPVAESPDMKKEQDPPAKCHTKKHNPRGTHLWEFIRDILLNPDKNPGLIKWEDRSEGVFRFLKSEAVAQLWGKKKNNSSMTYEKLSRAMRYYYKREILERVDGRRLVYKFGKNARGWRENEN
Procedure, shortened: as §1

[7] = molecular target: SPI1 (Homo sapiens, UniProt P17947 1-270)
Procedure, shortened: as §1

[8] = molecular target: SPIB (Homo sapiens, UniProt Q01892 1-262)
Procedure, shortened: as §1

[9] = molecular target: T6, ELK3 (Homo sapiens, UniProt P41970 1-407)
T6 sequence: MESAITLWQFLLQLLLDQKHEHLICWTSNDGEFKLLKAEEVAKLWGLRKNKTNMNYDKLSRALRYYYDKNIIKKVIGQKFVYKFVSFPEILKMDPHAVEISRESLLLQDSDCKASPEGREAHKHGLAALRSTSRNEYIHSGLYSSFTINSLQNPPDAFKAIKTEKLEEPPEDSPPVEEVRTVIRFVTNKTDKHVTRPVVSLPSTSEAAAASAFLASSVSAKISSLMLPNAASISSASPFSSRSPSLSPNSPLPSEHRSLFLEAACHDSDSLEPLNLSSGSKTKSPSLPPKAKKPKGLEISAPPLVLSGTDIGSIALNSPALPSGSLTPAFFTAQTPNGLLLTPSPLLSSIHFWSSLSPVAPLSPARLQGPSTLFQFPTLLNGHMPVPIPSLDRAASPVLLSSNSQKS
Procedure, shortened: as §1

[10] = molecular target: T7, FEV (Homo sapiens, UniProt Q99581 1-238)
T7 sequence: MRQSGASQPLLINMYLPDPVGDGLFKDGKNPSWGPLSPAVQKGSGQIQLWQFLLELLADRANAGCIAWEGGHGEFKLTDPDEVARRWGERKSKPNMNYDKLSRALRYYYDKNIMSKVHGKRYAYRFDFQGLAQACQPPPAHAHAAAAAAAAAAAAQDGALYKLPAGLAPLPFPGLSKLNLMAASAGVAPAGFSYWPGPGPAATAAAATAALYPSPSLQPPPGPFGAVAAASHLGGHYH
Procedure, shortened: as §1

[11] = molecular target: ETV5 (Homo sapiens, UniProt P41161 1-510)
Procedure, shortened: as §1

[12] = molecular target: T8, SPIC (Homo sapiens, UniProt Q8N5J4 1-248)
T8 sequence: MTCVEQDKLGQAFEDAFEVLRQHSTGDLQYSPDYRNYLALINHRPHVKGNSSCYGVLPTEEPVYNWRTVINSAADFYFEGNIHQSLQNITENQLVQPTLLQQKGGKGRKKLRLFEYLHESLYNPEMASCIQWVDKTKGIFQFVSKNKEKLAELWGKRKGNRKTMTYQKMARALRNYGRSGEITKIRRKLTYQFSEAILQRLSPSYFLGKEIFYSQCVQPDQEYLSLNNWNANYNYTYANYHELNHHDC
Procedure, shortened: as §1

[13] = molecular target: ETV1 (Homo sapiens, UniProt P50549 1-477)
Procedure, shortened: as §1

[14] = molecular target: T9, ERF (Homo sapiens, UniProt P50548 1-548)
T9 sequence: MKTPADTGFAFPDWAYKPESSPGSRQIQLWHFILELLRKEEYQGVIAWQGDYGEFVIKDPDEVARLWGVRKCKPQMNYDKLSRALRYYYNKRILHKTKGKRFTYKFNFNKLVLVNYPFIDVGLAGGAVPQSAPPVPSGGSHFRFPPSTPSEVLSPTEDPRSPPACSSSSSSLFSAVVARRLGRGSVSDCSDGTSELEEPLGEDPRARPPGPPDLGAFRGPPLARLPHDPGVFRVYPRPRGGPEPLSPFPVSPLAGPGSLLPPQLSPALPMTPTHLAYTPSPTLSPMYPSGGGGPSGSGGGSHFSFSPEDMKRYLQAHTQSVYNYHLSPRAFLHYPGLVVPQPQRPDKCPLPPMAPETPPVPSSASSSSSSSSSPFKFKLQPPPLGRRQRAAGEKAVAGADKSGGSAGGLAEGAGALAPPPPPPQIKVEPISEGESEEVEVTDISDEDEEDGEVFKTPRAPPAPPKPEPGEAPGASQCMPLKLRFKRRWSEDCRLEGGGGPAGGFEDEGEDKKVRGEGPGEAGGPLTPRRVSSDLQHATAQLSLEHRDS
Procedure, shortened: as §1

[15] = molecular target: T10, ETV3L (Homo sapiens, UniProt Q6ZN32 1-361)
T10 sequence: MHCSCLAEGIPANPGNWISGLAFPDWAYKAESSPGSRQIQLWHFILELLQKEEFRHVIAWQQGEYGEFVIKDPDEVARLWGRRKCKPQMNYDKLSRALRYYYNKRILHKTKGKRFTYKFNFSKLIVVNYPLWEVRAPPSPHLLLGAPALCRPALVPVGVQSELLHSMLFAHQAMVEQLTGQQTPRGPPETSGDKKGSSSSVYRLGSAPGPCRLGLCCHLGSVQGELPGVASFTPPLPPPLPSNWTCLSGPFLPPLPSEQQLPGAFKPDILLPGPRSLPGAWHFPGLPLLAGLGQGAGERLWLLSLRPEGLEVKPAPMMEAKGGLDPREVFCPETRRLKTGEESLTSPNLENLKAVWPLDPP
Procedure, shortened: as §1

[16] = molecular target: T11, ETS2 (Homo sapiens, UniProt P15036 1-469)
T11 sequence: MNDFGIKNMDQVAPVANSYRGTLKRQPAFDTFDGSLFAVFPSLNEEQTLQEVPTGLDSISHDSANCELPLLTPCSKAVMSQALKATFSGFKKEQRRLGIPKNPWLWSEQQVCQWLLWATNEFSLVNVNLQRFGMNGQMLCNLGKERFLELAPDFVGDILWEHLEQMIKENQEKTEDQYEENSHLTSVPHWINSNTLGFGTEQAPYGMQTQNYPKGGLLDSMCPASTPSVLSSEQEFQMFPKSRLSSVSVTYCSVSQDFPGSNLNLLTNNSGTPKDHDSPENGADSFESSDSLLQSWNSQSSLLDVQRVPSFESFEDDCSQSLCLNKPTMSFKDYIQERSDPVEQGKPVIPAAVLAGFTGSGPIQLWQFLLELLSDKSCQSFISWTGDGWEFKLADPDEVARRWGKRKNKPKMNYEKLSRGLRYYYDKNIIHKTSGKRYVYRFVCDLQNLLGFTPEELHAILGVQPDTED
Procedure, shortened: as §1

[17] = molecular target: T12, ELF5 (Homo sapiens, UniProt Q9UKW6-2 1-255)
T12 sequence: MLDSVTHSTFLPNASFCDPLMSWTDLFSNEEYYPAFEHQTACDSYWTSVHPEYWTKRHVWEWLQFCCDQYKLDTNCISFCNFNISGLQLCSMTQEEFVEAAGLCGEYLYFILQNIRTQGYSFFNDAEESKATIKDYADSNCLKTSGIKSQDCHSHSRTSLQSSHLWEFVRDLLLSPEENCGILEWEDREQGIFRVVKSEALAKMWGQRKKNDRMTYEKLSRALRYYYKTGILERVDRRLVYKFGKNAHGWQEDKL
Procedure, shortened: as §1

[18] = molecular target: T13, ETV3 (Homo sapiens, UniProt P41162-2 1-143)
T13 sequence: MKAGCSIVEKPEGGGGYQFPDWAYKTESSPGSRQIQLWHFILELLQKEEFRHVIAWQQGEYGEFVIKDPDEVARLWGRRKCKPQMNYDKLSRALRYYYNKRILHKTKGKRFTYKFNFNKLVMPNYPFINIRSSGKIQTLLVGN
Procedure, shortened: as §1

[19] = molecular target: ETV6 (Homo sapiens, UniProt P41212 1-452)
Procedure, shortened: as §1

Chain of SPIB (Q01892 whole entry): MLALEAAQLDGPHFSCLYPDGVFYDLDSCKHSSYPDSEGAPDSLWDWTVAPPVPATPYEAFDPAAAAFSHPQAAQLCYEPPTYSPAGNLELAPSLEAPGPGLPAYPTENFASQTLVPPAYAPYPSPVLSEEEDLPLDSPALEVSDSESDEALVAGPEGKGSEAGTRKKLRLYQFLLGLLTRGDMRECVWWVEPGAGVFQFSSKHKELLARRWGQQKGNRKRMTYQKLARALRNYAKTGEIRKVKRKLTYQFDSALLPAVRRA
Chain of ETV1 (P50549 whole entry): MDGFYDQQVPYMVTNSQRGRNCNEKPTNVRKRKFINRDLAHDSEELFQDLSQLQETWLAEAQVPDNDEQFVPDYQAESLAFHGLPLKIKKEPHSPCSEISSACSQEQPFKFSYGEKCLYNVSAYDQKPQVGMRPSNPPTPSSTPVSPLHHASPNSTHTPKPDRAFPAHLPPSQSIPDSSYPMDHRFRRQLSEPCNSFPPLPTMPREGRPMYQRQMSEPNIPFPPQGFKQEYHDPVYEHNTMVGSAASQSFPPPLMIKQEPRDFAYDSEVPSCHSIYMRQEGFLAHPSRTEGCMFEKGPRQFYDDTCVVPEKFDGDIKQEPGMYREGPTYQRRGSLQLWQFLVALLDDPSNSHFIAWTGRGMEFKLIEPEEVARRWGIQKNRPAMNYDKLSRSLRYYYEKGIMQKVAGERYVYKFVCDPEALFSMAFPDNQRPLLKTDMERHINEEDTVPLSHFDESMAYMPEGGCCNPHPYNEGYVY
Chain of ETV6 (P41212 whole entry): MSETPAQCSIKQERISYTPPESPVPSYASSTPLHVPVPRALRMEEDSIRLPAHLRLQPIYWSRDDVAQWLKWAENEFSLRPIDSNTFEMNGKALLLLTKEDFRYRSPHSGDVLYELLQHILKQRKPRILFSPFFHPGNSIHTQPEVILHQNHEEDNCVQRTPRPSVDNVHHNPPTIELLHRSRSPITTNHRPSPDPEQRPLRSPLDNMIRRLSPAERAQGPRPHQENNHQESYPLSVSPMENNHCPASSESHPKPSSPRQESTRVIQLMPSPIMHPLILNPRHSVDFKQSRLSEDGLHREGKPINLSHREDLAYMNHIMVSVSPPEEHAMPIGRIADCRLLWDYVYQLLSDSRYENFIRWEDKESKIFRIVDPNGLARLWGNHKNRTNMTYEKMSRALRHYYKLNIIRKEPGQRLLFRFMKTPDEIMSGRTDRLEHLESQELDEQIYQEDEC
Chain of ELF1 (P32519 whole entry): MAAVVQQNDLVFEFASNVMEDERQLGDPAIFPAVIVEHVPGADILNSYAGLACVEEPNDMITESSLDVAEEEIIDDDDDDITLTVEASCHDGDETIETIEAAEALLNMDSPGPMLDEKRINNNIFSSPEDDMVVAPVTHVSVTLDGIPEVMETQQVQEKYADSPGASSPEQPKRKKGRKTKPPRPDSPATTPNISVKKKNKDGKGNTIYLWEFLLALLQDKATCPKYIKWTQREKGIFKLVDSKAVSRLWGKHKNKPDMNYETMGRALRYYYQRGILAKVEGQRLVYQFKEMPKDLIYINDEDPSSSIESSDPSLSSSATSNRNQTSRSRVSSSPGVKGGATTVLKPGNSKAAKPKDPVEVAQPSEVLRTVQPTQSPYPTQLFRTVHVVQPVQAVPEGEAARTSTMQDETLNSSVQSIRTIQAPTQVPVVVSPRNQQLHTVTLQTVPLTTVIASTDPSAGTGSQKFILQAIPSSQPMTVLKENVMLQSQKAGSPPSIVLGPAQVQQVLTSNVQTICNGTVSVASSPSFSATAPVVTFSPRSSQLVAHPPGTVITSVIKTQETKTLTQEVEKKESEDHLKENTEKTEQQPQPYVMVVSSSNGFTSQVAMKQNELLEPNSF
Chain of ETV5 (P41161 whole entry): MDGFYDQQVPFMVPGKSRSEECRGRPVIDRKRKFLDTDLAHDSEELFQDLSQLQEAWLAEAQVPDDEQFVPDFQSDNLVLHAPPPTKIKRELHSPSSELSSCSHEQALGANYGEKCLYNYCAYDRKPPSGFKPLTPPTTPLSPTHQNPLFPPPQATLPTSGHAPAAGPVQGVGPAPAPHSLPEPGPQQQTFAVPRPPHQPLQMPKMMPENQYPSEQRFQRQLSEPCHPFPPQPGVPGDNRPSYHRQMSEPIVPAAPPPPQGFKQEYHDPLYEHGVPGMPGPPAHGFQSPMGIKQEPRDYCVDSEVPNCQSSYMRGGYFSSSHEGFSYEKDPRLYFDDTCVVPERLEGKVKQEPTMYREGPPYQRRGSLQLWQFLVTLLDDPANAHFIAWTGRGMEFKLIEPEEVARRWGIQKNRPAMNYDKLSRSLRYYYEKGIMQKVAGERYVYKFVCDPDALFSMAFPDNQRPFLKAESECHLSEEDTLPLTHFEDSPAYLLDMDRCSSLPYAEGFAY

AGTGGT
binding signal [1]: 1.04 fold enrichment (6-mer frequency, TF over GST control) | binding signal [2]: 1.03 fold enrichment (6-mer frequency, TF over GST control) | binding signal [3]: 1.09 fold enrichment (6-mer frequency, TF over GST control) | binding signal [4]: 1.06 fold enrichment (6-mer frequency, TF over GST control) | binding signal [5]: 1.06 fold enrichment (6-mer frequency, TF over GST control) | binding signal [6]: 1.11 fold enrichment (6-mer frequency, TF over GST control) | binding signal [7]: 1.42 fold enrichment (6-mer frequency, TF over GST control) | binding signal [8]: 1.22 fold enrichment (6-mer frequency, TF over GST control) | binding signal [9]: 1.15 fold enrichment (6-mer frequency, TF over GST control) | binding signal [10]: 1.02 fold enrichment (6-mer frequency, TF over GST control) | binding signal [11]: 1.14 fold enrichment (6-mer frequency, TF over GST control) | binding signal [12]: 1.22 fold enrichment (6-mer frequency, TF over GST control) | binding signal [13]: 1.02 fold enrichment (6-mer frequency, TF over GST control) | binding signal [14]: 1.14 fold enrichment (6-mer frequency, TF over GST control) | binding signal [15]: 1.06 fold enrichment (6-mer frequency, TF over GST control) | binding signal [16]: 1.12 fold enrichment (6-mer frequency, TF over GST control) | binding signal [17]: 1.14 fold enrichment (6-mer frequency, TF over GST control) | binding signal [18]: 1.09 fold enrichment (6-mer frequency, TF over GST control) | binding signal [19]: 1.11 fold enrichment (6-mer frequency, TF over GST control)

— paper PMC7862700, “An all-to-all approach to the identification of sequence-specific readers for epigenetic DNA modifications on cytosine”
